# PubChem BioAssay (NCI)
# Compounds without any hit were thinned out: in the full panel of roughly 79,000, 15% have a hit. Unmarked numbers belong to inactive results. Active and inactive are the calls of the source. Cut-off read from the data, not from the text of the source: active = growth inhibition above about 70%; inactive = the rest.
# Experiments:
# [1] = NCI Yeast Anticancer Drug Screen. Data for the rad52 strain (AID 147);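 note: 0% = growth of vehicle-treated control cultures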; settings: S. cerevisiae rad52 mutant growth inhibition, active compounds read high
# Outline: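 Here a repair-compromised yeast strain receives each compound; its growth is then quantified and normalised to vehicle-only controls.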
# [2] = NCI Yeast Anticancer Drug Screen. Data for the wt1 strain (AID 149);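 note: 0% = growth of vehicle-treated wt1 cultures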; settings: S. cerevisiae wt1 strain (SPY 50644) growth inhibition, active compounds read high
# Outline: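 Growth inhibition read against vehicle controls after compound exposure of the wt1 yeast strain.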
# [3] = NCI Yeast Anticancer Drug Screen. Data for the rad50EPP+ strain (AID 151);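 note: 0% = growth of vehicle-treated control cultures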; settings: S. cerevisiae rad50 mutant strain, active compounds read high
# Outline: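 Read-out is yeast growth inhibition relative to vehicle; cells used were the rad50EPP+ strain.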
# [4] = NCI Yeast Anticancer Drug Screen. Data for the mgt1 strain (AID 153); settings: S. cerevisiae mgt1 mutant growth inhibition, active compounds read high
# Outline: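 Measured: inhibition of mgt1 yeast growth by compound, normalized to vehicle-treated cultures.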
# [5] = NCI Yeast Anticancer Drug Screen. Data for the rad50 strain (AID 155);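 note: 0% = growth of vehicle-only cultures of the same strain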; settings: S. cerevisiae rad50 strain growth inhibition, active compounds read high
# Outline: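 Readout: growth inhibition relative to vehicle-treated cultures. Compound exposure was carried out in a genetically defined yeast strain deficient in DNA damage repair.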
# [6] = NCI Yeast Anticancer Drug Screen. Data for the mec2-1 strain (AID 157); settings: S. cerevisiae mec2-1 strain, active compounds read high
# Outline: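 Using mec2-1 yeast: add compound, measure growth, express inhibition versus vehicle-treated cultures.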
# [7] = NCI Yeast Anticancer Drug Screen. Data for the rad14 strain (AID 159);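 note: 0% = growth of vehicle-treated control cultures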; settings: S. cerevisiae rad14 strain growth inhibition, active compounds read high
# Outline: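 Growth inhibition vs vehicle controls; genetically altered yeast strain (DNA damage repair defect) treated with test compounds.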
# [8] = NCI Yeast Anticancer Drug Screen. Data for the sgs1 mgt1 strain (AID 161);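 note: 0% = growth of cultures given vehicle only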; settings: S. cerevisiae sgs1 mgt1 strain, active compounds read high
# Outline: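 Growth of a repair-deficient yeast mutant was monitored after compound treatment and expressed as inhibition relative to vehicle-treated cultures.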
# [9] = NCI Yeast Anticancer Drug Screen. Data for the cln2 rad14 strain (AID 165);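 note: 0% = growth equal to vehicle treated cultures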; settings: S. cerevisiae cln2 rad14 strain, active compounds read high
# Outline: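 Yeast strain cln2 rad14, bearing defects in cell cycle control and DNA repair, serves as the test system; values reflect growth inhibition compared with vehicle.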
# [10] = NCI Yeast Anticancer Drug Screen. Data for the bub3 strain (AID 167); settings: S. cerevisiae bub3 mutant strain, active compounds read high
# Outline: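 Readout: yeast growth inhibition, expressed relative to vehicle-only wells. The test organism is a mutant strain from a panel with lesions in DNA repair or checkpoint genes.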
# [11] = NCI Yeast Anticancer Drug Screen. Data for the wt2 strain (AID 169);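 note: 0% = growth of vehicle-treated yeast cultures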; settings: S. cerevisiae wt2 strain growth inhibition, active compounds read high
# Outline: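 Treated yeast vs. vehicle-treated yeast: growth inhibition determined.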
# [12] = NCI Yeast Anticancer Drug Screen. Data for the mlh1 strain (AID 171);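 note: 0% = growth of vehicle-treated control cultures of the same strain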; settings: S. cerevisiae mlh1 strain growth inhibition, active compounds read high
# Outline: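 A yeast strain with a defined genetic lesion serves as the test organism. Cultures receive compound or vehicle, and growth is measured.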
# [13] = NCI Yeast Anticancer Drug Screen. Data for the sgs1 strain (AID 173);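 note: 0% = growth of vehicle-only control cultures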; settings: S. cerevisiae sgs1 mutant, active compounds read high
# Outline: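 A genetically defined yeast mutant is incubated with the test compound, and its growth is compared to that of the same strain given vehicle.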
# [14] = NCI Yeast Anticancer Drug Screen. Data for the mlh1 rad18 strain (AID 175); settings: S. cerevisiae mlh1 rad18 strain growth inhibition, active compounds read high
# Outline: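 Steps: expose repair-defective yeast to compound; measure growth; express inhibition against vehicle-treated controls.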
# [15] = NCI Yeast Anticancer Drug Screen. Data for the rad18 strain (AID 177); settings: S. cerevisiae rad18 mutant growth inhibition, active compounds read high
# Outline: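 Measured value is growth inhibition of a yeast strain bearing a DNA repair alteration, referenced to vehicle-treated cells.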
# [16] = NCI Yeast Anticancer Drug Screen. Data for the CLN2oe strain (AID 163);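 note: 0% = growth of vehicle-only control cultures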; settings: S. cerevisiae CLN2oe strain, active compounds read high
# Outline: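 Whole-cell yeast growth assay. A strain engineered for altered cell-cycle control received compound, and inhibition relative to vehicle-treated cultures was recorded.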
# [17] = at 5.0 µM (retest, dose inferred, filed as 0.5)
# [18] = at 50.0 µM (retest, dose inferred, filed as 5.0)
compound,measurement,setting,value
N#Cc1cc(N(CCCl)CCCl)c([N+](=O)[O-])cc1[N+](=O)[O-],growth inhibition,[1]; at 1.2 µM,7%
same,growth inhibition,[1]; at 3.7 µM,19%
same,growth inhibition,[1]; at 11.0 µM,28%
same,growth inhibition,[1]; at 33.0 µM,67%
same,growth inhibition,[1]; at 100.0 µM,85% (active)
same,growth inhibition,[2]; at 1.2 µM,-6%
same,growth inhibition,[2]; at 3.7 µM,4%
same,growth inhibition,[2]; at 11.0 µM,-7%
same,growth inhibition,[2]; at 33.0 µM,2%
same,growth inhibition,[2]; at 100.0 µM,58%
same,growth inhibition,[3]; at 1.2 µM,15%
same,growth inhibition,[3]; at 3.7 µM,17%
same,growth inhibition,[3]; at 11.0 µM,11%
same,growth inhibition,[3]; at 33.0 µM,32%
same,growth inhibition,[3]; at 100.0 µM,39%
same,growth inhibition,[4]; at 1.2 µM,-2%
same,growth inhibition,[4]; at 3.7 µM,-8%
same,growth inhibition,[4]; at 11.0 µM,-4%
same,growth inhibition,[4]; at 33.0 µM,28%
same,growth inhibition,[4]; at 100.0 µM,87% (active)
same,growth inhibition,[5]; at 1.2 µM,-4%
same,growth inhibition,[5]; at 3.7 µM,-8%
same,growth inhibition,[5]; [17],5%
same,growth inhibition,[5]; at 11.0 µM,10%
same,growth inhibition,[5]; at 33.0 µM,40%
same,growth inhibition,[5]; [18],42%
same,growth inhibition,[5]; at 50.0 µM,87.4% (active)
same,growth inhibition,[5]; at 100.0 µM,65%
same,growth inhibition,[6]; at 1.2 µM,22%
same,growth inhibition,[6]; at 3.7 µM,24%
same,growth inhibition,[6]; [17],-43%
same,growth inhibition,[6]; at 11.0 µM,23%
same,growth inhibition,[6]; at 33.0 µM,28%
same,growth inhibition,[6]; [18],11%
same,growth inhibition,[6]; at 50.0 µM,88.8% (active)
same,growth inhibition,[6]; at 100.0 µM,67%
same,growth inhibition,[7]; at 1.2 µM,3%
same,growth inhibition,[7]; at 3.7 µM,7%
same,growth inhibition,[7]; at 11.0 µM,19%
same,growth inhibition,[7]; at 33.0 µM,61%
same,growth inhibition,[7]; at 100.0 µM,88% (active)
same,growth inhibition,[8]; [17],-19%
same,growth inhibition,[8]; [18],46%
same,growth inhibition,[8]; at 50.0 µM,90.3% (active)
same,growth inhibition,[9]; [17],11%
same,growth inhibition,[9]; [18],43%
same,growth inhibition,[9]; at 50.0 µM,79.5% (active)
same,growth inhibition,[10]; at 1.2 µM,11%
same,growth inhibition,[10]; at 3.7 µM,10%
same,growth inhibition,[10]; [17],-11%
same,growth inhibition,[10]; at 11.0 µM,-7%
same,growth inhibition,[10]; at 33.0 µM,31%
same,growth inhibition,[10]; [18],40%
same,growth inhibition,[10]; at 50.0 µM,84.9% (active)
same,growth inhibition,[10]; at 100.0 µM,79% (active)
same,growth inhibition,[11]; at 1.2 µM,4%
same,growth inhibition,[11]; at 3.7 µM,6%
same,growth inhibition,[11]; at 11.0 µM,8%
same,growth inhibition,[11]; at 33.0 µM,36%
same,growth inhibition,[11]; at 100.0 µM,80% (active)
same,growth inhibition,[12]; at 1.2 µM,34%
same,growth inhibition,[12]; at 3.7 µM,4%
same,growth inhibition,[12]; at 11.0 µM,34%
same,growth inhibition,[12]; at 33.0 µM,70% (active)
same,growth inhibition,[12]; at 100.0 µM,92% (active)
same,growth inhibition,[13]; at 1.2 µM,29%
same,growth inhibition,[13]; at 3.7 µM,31%
same,growth inhibition,[13]; at 11.0 µM,44%
same,growth inhibition,[13]; at 33.0 µM,82% (active)
same,growth inhibition,[13]; at 100.0 µM,92% (active)
same,growth inhibition,[14]; [17],21%
same,growth inhibition,[14]; [18],76% (active)
same,growth inhibition,[14]; at 50.0 µM,80.5% (active)
same,growth inhibition,[15]; at 1.2 µM,64%
same,growth inhibition,[15]; at 3.7 µM,82% (active)
same,growth inhibition,[15]; at 11.0 µM,89% (active)
same,growth inhibition,[15]; at 33.0 µM,95% (active)
same,growth inhibition,[15]; at 100.0 µM,95% (active)
COc1cc([C@@H]2c3cc4c(cc3C[C@@H]3COC(=O)C32)OCO4)cc(OC)c1O (stereo partly specified),growth inhibition,[1]; at 1.2 µM,42%
same,growth inhibition,[1]; at 3.7 µM,62%
same,growth inhibition,[1]; at 11.0 µM,93% (active)
same,growth inhibition,[1]; at 33.0 µM,95% (active)
same,growth inhibition,[1]; at 100.0 µM,96% (active)
same,growth inhibition,[2]; at 1.2 µM,32%
same,growth inhibition,[2]; at 3.7 µM,34%
same,growth inhibition,[2]; at 11.0 µM,65%
same,growth inhibition,[2]; at 33.0 µM,86% (active)
same,growth inhibition,[2]; at 100.0 µM,93% (active)
same,growth inhibition,[4]; at 1.2 µM,29%
same,growth inhibition,[4]; at 3.7 µM,22%
same,growth inhibition,[4]; at 11.0 µM,53%
same,growth inhibition,[4]; at 33.0 µM,59%
same,growth inhibition,[4]; at 100.0 µM,93% (active)
same,growth inhibition,[5]; at 1.2 µM,53%
same,growth inhibition,[5]; at 3.7 µM,76% (active)
same,growth inhibition,[5]; [17],64%
same,growth inhibition,[5]; at 11.0 µM,94% (active)
same,growth inhibition,[5]; at 33.0 µM,96% (active)
same,growth inhibition,[5]; [18],96% (active)
same,growth inhibition,[5]; at 50.0 µM,97.1% (active)
same,growth inhibition,[5]; at 100.0 µM,97% (active)
same,growth inhibition,[6]; at 1.2 µM,1%
same,growth inhibition,[6]; at 3.7 µM,17%
same,growth inhibition,[6]; [17],3%
same,growth inhibition,[6]; at 11.0 µM,49%
same,growth inhibition,[6]; at 33.0 µM,92% (active)
same,growth inhibition,[6]; [18],46%
same,growth inhibition,[6]; at 50.0 µM,98.8% (active)
same,growth inhibition,[6]; at 100.0 µM,96% (active)
same,growth inhibition,[7]; at 1.2 µM,9%
same,growth inhibition,[7]; at 3.7 µM,8%
same,growth inhibition,[7]; at 11.0 µM,65%
same,growth inhibition,[7]; at 33.0 µM,75% (active)
same,growth inhibition,[7]; at 100.0 µM,93% (active)
same,growth inhibition,[8]; [17],5%
same,growth inhibition,[8]; [18],45%
same,growth inhibition,[8]; at 50.0 µM,78.3% (active)
same,growth inhibition,[16]; at 1.2 µM,-3%
same,growth inhibition,[16]; at 3.7 µM,0%
same,growth inhibition,[16]; at 11.0 µM,24%
same,growth inhibition,[16]; at 33.0 µM,58%
same,growth inhibition,[16]; at 100.0 µM,51%
same,growth inhibition,[9]; [17],9%
same,growth inhibition,[9]; [18],93% (active)
same,growth inhibition,[9]; at 50.0 µM,86.2% (active)
same,growth inhibition,[10]; at 1.2 µM,3%
same,growth inhibition,[10]; at 3.7 µM,5%
same,growth inhibition,[10]; [17],-36%
same,growth inhibition,[10]; at 11.0 µM,31%
same,growth inhibition,[10]; at 33.0 µM,50%
same,growth inhibition,[10]; [18],69%
same,growth inhibition,[10]; at 50.0 µM,89.5% (active)
same,growth inhibition,[10]; at 100.0 µM,36%
same,growth inhibition,[11]; at 1.2 µM,2%
same,growth inhibition,[11]; at 3.7 µM,10%
same,growth inhibition,[11]; at 11.0 µM,33%
same,growth inhibition,[11]; at 33.0 µM,77% (active)
same,growth inhibition,[11]; at 100.0 µM,88% (active)
same,growth inhibition,[12]; at 1.2 µM,9%
same,growth inhibition,[12]; at 3.7 µM,14%
same,growth inhibition,[12]; at 11.0 µM,66%
same,growth inhibition,[12]; at 33.0 µM,86% (active)
same,growth inhibition,[12]; at 100.0 µM,93% (active)
same,growth inhibition,[13]; at 1.2 µM,20%
same,growth inhibition,[13]; at 3.7 µM,16%
same,growth inhibition,[13]; at 11.0 µM,72% (active)
same,growth inhibition,[13]; at 33.0 µM,90% (active)
same,growth inhibition,[13]; at 100.0 µM,96% (active)
same,growth inhibition,[14]; [17],2%
same,growth inhibition,[14]; [18],68%
same,growth inhibition,[14]; at 50.0 µM,96.9% (active)
same,growth inhibition,[15]; at 1.2 µM,2%
same,growth inhibition,[15]; at 3.7 µM,10%
same,growth inhibition,[15]; at 11.0 µM,65%
same,growth inhibition,[15]; at 33.0 µM,86% (active)
same,growth inhibition,[15]; at 100.0 µM,93% (active)
